# PubChem BioAssay (NCATS)
# The source made the active and inactive calls. Entries that show only a call come without a potency. The call rests on the fitted dose curve; in most records, active means well fitted inhibition curve with a large enough effect; inconclusive means small, poorly fitted or top-dose-only effect; inactive means flat fitted curve, though single readings scatter.
# Test system: Nanoluciferase (engineered Oplophorus gracilirostris luciferase)
# Assay: Primary Nanoluciferase (NLuc) qHTS assay for identification of artifact compounds. (AID 1845222)
# Conditions: NLuc-conditioned medium, Nano-Glo luminescence, 5 min; series mostly up to 54.1 µM
# From the text: PI: Alexander Tropsha Ph.D.
# UNC Eshelman School of Pharmacy
# University of North Carolina, Chapel Hill, North Carolina
# Hits from high-throughput screening (HTS) of chemical libraries are often false positives due to their interference with the assay detection technology. In response to this problem, we generated the largest publicly available library of chemical liabilities and developed a free webtool to predict HTS artifacts, both of which are described herein. More specifically, we generated, curated, and integrated HTS datasets for thiol reactivity, redox activity, and luciferase (firefly and nano) activity. Using these curated datasets, we developed and validated several Quantitative Structure-Interference Relationship (QSIR) models to predict nuisance behavior. […] These models were employed for virtual profiling of the National Center for Advancing Translational Science's (NCATS) in-house library, and 256 compounds for each assay were selected for the experimental validation of nuisance behavior. The BA for these external predictions ranged from 58 to 78% for compounds within the applicability domains of the models. […] The models developed in this study, along with aggregation models previously developed by our group (SCAM Detective) were implemented in "Liability Predictor," an online tool which may be used as part of chemical library design or for triaging HTS hits. Both the models and the curated datasets are publicly available at https://liability.mml.unc.edu/.
# SEQUENCE No. (e.g., 1, 2, 3, etc.); […] (e.g., Cells, Incubation, Reagent, etc.); VALUE; DESCRIPTION.
# 1; Reagent; 2 uL; Nanoluciferase media.
# 2; Compounds and control; 16 nL; Kalypsis pin tool (Wako USA) equipped with a 1536-well pin head.
# 4; Reagent; 2 uL; Luciferase enzyme.
# 6; Detection; Luminescence, ViewLux microplate reader.
# NOTES (numbers refer to Sequence numbers above)
# 1. Medium was collected from the culture flasks of NLuc-expressing S16 cells (80% confluent) prior to cell plating, filtered through a 0.22um filter, and frozen at -20C prior to use. Media was diluted (1:55) and 2 uL was dispensed into all wells of a 1536-well assay plate (solid-bottom white plate; Greiner Bio One, Monroe, NC).
# 2. A Wako Pin-tool (Wako Automation, Richmond, VA) was used to transfer 16 nL of compounds (consisting of 7-plates in qHTS format, final concentration range 18.3 nM to 114 uM) or control Cilnidipine (final concentration range 623 nM to 80 uM).
# 3. 15 min. incubation at room temperature protected from light.
# 4. 2 uL of NLuc substrate (1:100 in Nano-Glo luciferase buffer; Nano-Glo luminescence assay, Promega, Madison, WI) was dispensed for a final assay volume of 4 uL.
# 5. Plates were centrifuged (121xg, 15 seconds) and incubated for 5 minutes.
# 6. Samples were read for luminescence on a ViewLux CCD imager (PerkinElmer). Data were normalized to no-enzyme (0% activity) and no-inhibitor (DMSO; 100%) controls and the resulting percent inhibition data were fitted to a 4-parameter Hill equation using NCATS in-house software.
# Potency means the concentration at half of the fitted maximal effect.
row,Compound,Potency
1,COc1ccc(-c2cc3c(C)nc(N)nc3n(C3CCC(OCCO)CC3)c2=O)cn1 (stereo not given),inactive
2,Cn1c(CNc2ccc(C(=N)N)cc2)nc2cc(C(=O)N(CCC(=O)O)c3ccccn3)ccc21,inactive
3,Cc1ccc(C(=O)Nc2cccc(C(F)(F)F)c2)cc1-c1ccc2nc(NCCN3CCOCC3)ncc2c1,inactive
4,Cc1c(C)n(Cc2ccc(-c3ccccc3C(=O)O)cc2)c2ccc(C(=O)N[C@@H](C)c3ccc([N+](=O)[O-])cc3)cc12,inactive
5,CN(C)CC(C)(C)CNc1nn2c(-c3ccccc3)nnc2cc1C1CCC1,inactive
6,Cc1cc(Nc2cc(N3CCN(C)CC3)nc(Sc3ccc(NC(=O)C4CC4)cc3)n2)n[nH]1,inactive
7,CS(=O)(=O)c1ccc(-c2cnc(N)c(C(=O)Nc3ccccc3)n2)cc1,inactive
8,COc1cc(C(=O)N2CCC(N3CCN(C)CC3)CC2)ccc1Nc1ncc2c(n1)N(C)c1ccccc1C(=O)N2C,inactive
9,O=C(O)C1(Cc2cccc(Nc3nccs3)n2)CCC(Oc2cccc(Cl)c2F)CC1 (stereo not given),inactive
10,CCCNC(=O)Nc1ccc(Oc2ncnc3cc(OC)c(OC)cc23)cc1Cl,inactive
11,CN(C1CCc2c(c3ccccc3n2CC(=O)O)C1)S(=O)(=O)c1ccc(F)cc1 (stereo not given),inactive
12,C=CC(=O)Nc1cccc(Oc2nc(Nc3ccc(N4CCN(C)CC4)cc3)ncc2Cl)c1,inactive
13,O=C(Nc1cn[nH]c1-c1nc2ccc(CN3CCOCC3)cc2[nH]1)NC1CC1,inactive
14,O=C(CCCCCCNC(=O)c1cnc(N(c2ccccc2)c2ccccc2)nc1)NO,inactive
15,O=C(CCCCCCC(=O)Nc1ccc([C@H]2O[C@@H](CSc3nc(-c4ccccc4)c(-c4ccccc4)o3)C[C@@H](c3ccc(CO)cc3)O2)cc1)NO,inactive
16,c1ccc2c(CCNc3ccc(Nc4ccncc4)cc3)c[nH]c2c1,inactive
17,O=C(Nc1cc(C(F)(F)F)cc(C(F)(F)F)c1)c1cc(Cl)ccc1O,inactive
18,CCCCCN(CCC12CC3CC(CC(C3)C1)C2)C(=O)NCCCc1ccncc1,inactive
19,CNC(=O)c1nn(C)c2c1C(C)(C)Cc1cnc(Nc3ccc(N4CCN(C)CC4)cc3)nc1-2,inactive
20,COc1ccc(C(=O)CC2(O)C(=O)Nc3c(Cl)ccc(Cl)c32)cc1 (stereo not given),inactive

row,Compound,Potency
1,NC(=O)c1c(OCc2c(F)cc(Br)cc2F)nsc1NC(=O)NCCCCN1CCCC1,inactive
2,COc1cc2c(cc1-c1c(C)noc1C)ncc1[nH]c(=O)n([C@H](C)c3ccccn3)c12,inactive
3,CCS(=O)(=O)c1cccc(-c2cc(C(=O)NC3CCN(C)CC3)c(C)c3[nH]c4ncc(C)cc4c23)c1,inactive
4,Clc1ccc2ncc(-c3cccc(NC4CNC4)n3)n2c1,inactive
5,N#CCNC(=O)c1ccc(-c2ccnc(Nc3ccc(N4CCOCC4)cc3)n2)cc1,inactive
6,COCCOc1ccc2c(c1)ncn2-c1ccc2cccc(N3CCC(N)CC3)c2n1,inactive
7,COc1ccc2c(c1)CC[C@@H](CN(C)CC(=O)O)[C@H]2c1ccccc1,inactive
8,Cc1cn2cc(C(=O)N(C)CCO)cc(N[C@@H]3CCOc4cccc(C)c43)c2n1,inactive
9,CC(C)c1cnn2c(NCc3ccccc3)cc(N[C@@H](CO)[C@H](O)CO)nc12,inactive
10,Cc1c(NC(=O)OC[C@@H]2COCCN2)cn2ncnc(Nc3ccc4c(cnn4Cc4cccc(F)c4)c3)c12,inactive
11,CC(C)c1cc(-c2n[nH]c(=O)n2-c2ccc3c(ccn3C)c2)c(O)cc1O,inactive
12,Cn1c2ccccc2c2c3c(c4c5ccccc5n(CCC#N)c4c21)CNC3=O,inactive
13,COc1cccc(-c2ccc(NC(=O)C3=C(C(=O)O)CCC3)c(F)c2)c1,12 µM (active)
14,CNC(=O)c1ccccc1Nc1nc(Nc2ccc(N3CCOCC3)cc2OC)ncc1Cl,inactive
15,CC(C)Nc1cc(C(F)(F)F)cc2nc(NC(=O)c3cccnc3)nn12,inactive
16,CC(=O)Nc1sc2c(c1-c1nc3ccccc3s1)CNC2,inactive
17,CNC(=O)CN1CCC(Oc2cc3c(Nc4cccc(Cl)c4F)ncnc3cc2OC)CC1,inactive
18,O=C(O)Cn1nnc(-c2cc(N3CCC(Oc4cc(F)ccc4Br)CC3)no2)n1,inactive
19,COc1ccc(F)c(F)c1C(=O)c1cnc(NC2CCN(S(C)(=O)=O)CC2)nc1N,inactive
20,Nc1cc(C(F)(F)F)c(-c2cc(N3CCOCC3)nc(N3CCOCC3)n2)cn1,inactive
